Our source for the outcome and AC50 values is PubChem BioAssay (EPA / NIEHS).

A short description of assay [1]: TOX21_p53_BLA_p2_viability: Viability Assessment in the Tox21 HCT-116 p53 Agonism Beta-lactamase Assay, Phase 2 (AID 2283591).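 Note: compound exposure lasted 16 h at 37 °C; actives lower the ATP signal meaning cytotoxicity.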 In short, it runs like this:
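Cytotoxicity readout: CellTiter-Glo ATP luminescence, 30 min at room temperature, after the beta-lactamase read. Cells were HCT116 exposed 16 h at 37C to compounds pin-transferred at 217-fold dilution from DMSO stocks.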

The nature of assay [2]: TOX21_p53_BLA_p3_viability: Viability Assessment in the Tox21 HCT-116 p53 Agonism Beta-lactamase Assay, Phase 3 (AID 2283593).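 Note: cells exposed to compound for 16 h before reading.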 In short, it runs like this:
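Cellular ATP was quantified by CellTiter-Glo luminescence, read after 30 min at room temperature. Beforehand, HCT116 cells (4000/well) received compound 5 h post-seeding, 217-fold diluted from DMSO, then incubated 16 h at 37C.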

The target in assay [3] is Cellular tumor antigen p53 (Homo sapiens) (UniProt P04637). Kind of assay: TOX21_p53_BLA_p3_ratio: Tox21 HCT-116 p53 Agonism Beta-lactamase Assay, Ratio, Phase 3 (AID 2283596). In short, it runs like this:
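Cells were seeded at 4000/well, rested 5 h at 37C, then dosed with DMSO compound solutions (217-fold dilution) for 16 h. CCF4-AM substrate was loaded for 2 h at room temperature, and the 460/530 nm emission ratio was fitted for gain of signal versus DMSO.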

A short description of assay [4]: TOX21_p53_BLA_p4_viability: Viability Assessment in the Tox21 HCT-116 p53 Agonism Beta-lactamase Assay, Phase 4 (AID 2283597).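 Note: hits lower the luminescence signal meaning cytotoxicity.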 In short, it runs like this: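 Viability is taken as cellular ATP: after 16 h compound exposure of HCT116 cells and a 2 h room-temperature CCF4-AM substrate step, CellTiter-Glo reagent is added and luminescence is measured 30 min later.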

For assay [5], the target named is Cellular tumor antigen p53 (Homo sapiens) (UniProt P04637). The experiment in a line: TOX21_p53_BLA_p5_ratio: Tox21 HCT-116 p53 Agonism Beta-lactamase Assay, Ratio, Phase 5 (AID 2283599). In short, it runs like this:
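Beta-lactamase reporter ratio (blue 460 nm over green 530 nm, 405 nm excitation) after 2 h CCF4-AM loading, in HCT-116 cells exposed 16 h at 37 C to compounds pinned at 217-fold dilution. Increases relative to DMSO baseline scored.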

Assay [6] can be described thus: TOX21_p53_BLA_p5_viability: Viability Assessment in the Tox21 HCT-116 p53 Agonism Beta-lactamase Assay, Phase 5 (AID 2283600). In short, it runs like this: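 Viability is taken from cellular ATP content, measured by luciferase luminescence in the same wells after the beta-lactamase ratio read. Cells are seeded at 4000 per well and exposed to DMSO-dissolved compounds, diluted 217-fold, for 16 h.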

Assay [7] addresses Cellular tumor antigen p53 (Homo sapiens) (UniProt P04637). Kind of assay: TOX21_p53_BLA_p4_ratio: Tox21 HCT-116 p53 Agonism Beta-lactamase Assay, Ratio, Phase 4 (AID 2283601). In short, it runs like this: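 Signal is the blue/green (460nm/530nm) ratio of cleaved versus uncleaved CCF4-AM substrate, read after 2 h substrate loading. Cells were HCT116 carrying the p53-responsive beta-lactamase reporter, dosed 16 h at 37C, 5% CO2; CellTiter-Glo measured in parallel.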

Assay [8] is described as follows: CCTE_Harrill_HTTr_Apoptosis_MCF7: CCTE's 6-hour Apoptosis Assessment for the High-Throughput Transcriptomics (HTTr) Platform, in MCF-7 cells cultured in DMEM + 10% fetal bovine serum, Harrill Lab (AID 2284011; active = hit-call score of the fitted dose curve at least 0.9, where 1 is the maximum; inactive = score below 0.9). In short, it runs like this:
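Cells are dosed with test chemicals at eight concentrations and imaged 6 hours later for caspase-3/7 activity using a green fluorogenic detection reagent. Activity is fitted in both directions against DMSO controls.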

Records with an inconclusive call do not appear. The source made the active and inactive calls. Rule for the calls, unless noted: active = hit-call score of the fitted dose curve at least 0.9, where 1 is the maximum; inconclusive = response in the unintended direction; inactive = score below 0.9.

Sequence of Cellular tumor antigen p53 (Homo sapiens) (P04637 whole entry, looked up): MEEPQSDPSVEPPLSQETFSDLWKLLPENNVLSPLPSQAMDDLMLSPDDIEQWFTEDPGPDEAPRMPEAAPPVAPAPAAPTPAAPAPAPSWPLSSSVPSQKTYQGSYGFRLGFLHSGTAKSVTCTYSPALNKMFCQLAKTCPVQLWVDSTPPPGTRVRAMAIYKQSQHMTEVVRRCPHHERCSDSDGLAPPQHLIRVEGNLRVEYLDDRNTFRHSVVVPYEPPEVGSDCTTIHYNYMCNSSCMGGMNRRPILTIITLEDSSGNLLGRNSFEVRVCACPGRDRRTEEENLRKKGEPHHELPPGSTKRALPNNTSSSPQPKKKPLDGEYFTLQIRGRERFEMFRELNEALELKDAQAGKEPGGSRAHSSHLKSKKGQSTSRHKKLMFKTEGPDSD

Consider `CCC1(c2ccccc2)C(=O)NC(=O)N(C(=O)c2ccccc2)C1=O` (stereo unspecified), for which the compound was called inactive in assay [1], in assay [2], in assay [3], in assay [4], in assay [5] and in assay [6]. Moreover, the result in assay [7] was inactive.

As to `Oc1cccc[c]1[Hg][Cl]`, the AC50 – broadly, the midpoint of the concentration-response curve, whichever way the signal moves – in assay [1] was 4.03 µM (active); in assay [2], 9.5 µM (active); in assay [3], 18.6 µM (active); in assay [4] it was 4.24 µM (active); in assay [5], 6.39 µM (active); in assay [6], 3.94 µM (active). In addition, the concentration at half-maximal activity (AC50) in assay [7] is 8.72 µM (active).

For `N#C/C(N)=C(/N)C#N`, the compound was classed as inactive in assay [1], in assay [2], in assay [3], in assay [6] and in assay [7].

Regarding `CNC(C)Cc1ccccc1OC` (stereo unspecified), the result in assay [1], in assay [2], in assay [3], in assay [4] and in assay [6] was inactive.

Consider `S=C=NCCc1ccccc1`, for which the result in assay [1], in assay [2] and in assay [5] was inactive. The concentration at half-maximal activity (AC50) in assay [3] is 59.3 µM (active).

`O=[N+]([O-])O[C@H]1CO[C@H]2[C@@H]1OC[C@H]2O[N+](=O)[O-]`: the compound was called inactive in assay [1], in assay [2], in assay [3] and in assay [7].

As to `CC(C)c1ccc(NC(=O)N(C)C)cc1`, the compound was called inactive in assay [1], in assay [2], in assay [3], in assay [4], in assay [5] and in assay [6]. Also, the outcome in assay [7] was inactive.

Consider `CC(Cc1ccccc1)NCc1ccccc1Cl` (stereo unspecified), for which the call in assay [1], in assay [2], in assay [3], in assay [4], in assay [5] and in assay [6] was inactive. Moreover, in assay [7], the result was inactive.

Take `CCCN(CC1CC1)c1c([N+](=O)[O-])cc(C(F)(F)F)cc1[N+](=O)[O-]`: the call in assay [1], in assay [2], in assay [3], in assay [4], in assay [5] and in assay [6] was inactive. Moreover, the outcome in assay [8] was inactive.

As for `CCOC(=O)CBr`, the compound was called inactive in assay [1], in assay [2], in assay [3], in assay [4] and in assay [6].

For `CCCCCCCCCCCCCCCCCC(=O)O`, the compound was classed as inactive in assay [1], in assay [2] and in assay [4].

In the case of `O=C(Cl)/C=C/C(=O)Cl`, the outcome in assay [1], in assay [2], in assay [4], in assay [5], in assay [6] and in assay [7] was inactive.

With `CCCCCc1cc(O)c2c(c1)OC(C)(C)[C@@H]1CCC(C)=C[C@@H]21`, the half-maximal activity concentration (AC50) in assay [1] is 24.4 µM (active); in assay [2] it was 23.4 µM (active); in assay [3], 40.4 µM (active); in assay [4] it was 21.4 µM (active); in assay [5], 43.1 µM (active); in assay [6], 32.8 µM (active). Moreover, in assay [7], the AC50 is 40 µM (active).

As to `CC(=O)O[C@H]1C[C@H](O[C@H]2[C@@H](O)C[C@H](O[C@H]3[C@@H](O)C[C@H](OC4CC[C@@]5(C)[C@H](CC[C@@H]6[C@@H]5CC[C@]5(C)[C@@H](C7=CC(=O)OC7)CC[C@]65O)C4)O[C@@H]3C)O[C@@H]2C)O[C@H](C)[C@H]1O[C@@H]1O[C@H](CO)[C@@H](O)[C@H](O)[C@H]1O` (stereo partly specified), the AC50 in assay [1] is 0.0994 µM (active); in assay [2], 0.0855 µM (active); in assay [4], 0.137 µM (active); in assay [6], 0.0749 µM (active). Besides, in assay [5], the outcome was inactive.

For the compound `COC(C)(C)CCCC(C)C/C=C/C(C)=C/C(=O)OC(C)C` (stereo unspecified), the call in assay [1], in assay [2], in assay [3], in assay [4], in assay [5] and in assay [6] was inactive. Also, the result in assay [7] was inactive.
